Laboratory results: PubChem BioAssay (NCI)
About 79,000 compounds went through this panel and 15% of them were active in at least one assay; those are over-represented in the sample as a whole. Cut-off read from the data, not from the text of the source: active = growth inhibition above about 70%; inactive = the rest.

How the values were obtained:
[1] = NCI Yeast Anticancer Drug Screen. Data for the rad50 strain (AID 155);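 note: 0% = growth of vehicle-only cultures of the same strain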; conditions: S. cerevisiae rad50 strain growth inhibition; at 50.0 µM; stronger effect = higher value
Procedure, shortened: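 Relative growth inhibition (compound vs vehicle) was measured in yeast with a defined repair-gene alteration.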

[2] = NCI Yeast Anticancer Drug Screen. Data for the mec2-1 strain (AID 157); conditions: S. cerevisiae mec2-1 strain, at 50.0 µM, stronger effect = higher value
Procedure, shortened: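 Cells of the genetically defined mec2-1 yeast strain are incubated with test compound. Inhibition of growth is calculated against vehicle-treated controls.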

[3] = NCI Yeast Anticancer Drug Screen. Data for the sgs1 mgt1 strain (AID 161);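 note: 0% = growth of cultures given vehicle only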; conditions: S. cerevisiae sgs1 mgt1 strain, at 50.0 µM, stronger effect = higher value
Procedure, shortened: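 Mutant yeast exposed to compound; growth scored against vehicle-only wells.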

[4] = NCI Yeast Anticancer Drug Screen. Data for the cln2 rad14 strain (AID 165);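 note: 0% = growth equal to vehicle treated cultures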; conditions: S. cerevisiae cln2 rad14 strain, at 50.0 µM, stronger effect = higher value
Procedure, shortened: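 The screen exposed genetically defined yeast (cln2 rad14) to test compounds and scored growth inhibition relative to vehicle-treated controls.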

[5] = NCI Yeast Anticancer Drug Screen. Data for the bub3 strain (AID 167); conditions: S. cerevisiae bub3 mutant strain, at 50.0 µM, stronger effect = higher value
Procedure, shortened: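 Screening used yeast with an engineered genetic alteration affecting cell cycle control. Compound-exposed cultures were compared with vehicle cultures, and reduced growth was taken as inhibition.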

[6] = NCI Yeast Anticancer Drug Screen. Data for the mlh1 rad18 strain (AID 175); conditions: S. cerevisiae mlh1 rad18 strain growth inhibition; at 50.0 µM; stronger effect = higher value
Procedure, shortened: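 Compound-treated yeast growth, normalised to vehicle controls. Strain bears defined DNA repair mutations.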

Measured: growth inhibition

CCCNc1nc(C)nc2[nH]c(Cc3ccccc3)c(C)c12
inactive: [1] 12.4% | [2] 11.9% | [3] 21.9% | [4] 0.8% | [5] 14.8% | [6] 27.1%

COc1cc(Cc2cc(OC)c(OC)c(OC)c2)ccc1O
inactive: [1] -23.4% | [2] -8.5% | [3] -8.5% | [4] -2.6% | [5] 19.1% | [6] 9.5%

CCCC(=O)c1ccc2c(c1)CCc1cc(O)ccc1-2
inactive: [1] 13.8% | [2] 1.35% | [3] 12.3% | [4] -5.05% | [5] 23.4% | [6] 1.6%

CN(C)c1ccc(/C=C(\C#N)c2cccc(Br)c2)cc1
inactive: [1] -2.45% | [2] -7.3% | [3] 3.1% | [4] -11.3% | [5] 12.1% | [6] -0.05%

ClCCOC(c1ccc(Cl)cc1)c1ccc(Cl)cc1
inactive: [1] -1.6% | [2] 3.5% | [3] -4.55% | [4] -12.9% | [5] 0.45% | [6] 19.8%

C#CC(O)C(CC)CCCC (configuration not stated)
inactive: [1] -11.1% | [2] -46.5% | [3] -14.7% | [4] -10.4% | [5] -12.8% | [6] 13.8%

O=C(O)CCCCc1ccc2ccccc2c1
inactive: [1] 4% | [2] 15.4% | [3] 16.4% | [4] 29.2% | [5] 5.95% | [6] 26.8%

Cc1cc2nc3ccc(=[N+](C)C)cc-3sc2cc1N
inactive: [1] -24.2% | [2] -39.8% | [3] -20.6% | [4] -14.2% | [5] -25.8% | [6] -24.1%

OCc1ccccc1F
inactive: [1] -42.4% | [2] -34% | [3] -20.6% | [4] -15.3% | [5] -15.1% | [6] -36.2%

CS/C(=C\c1ccc2ccccc2[n+]1C)N1CCN(CCCO)CC1
inactive: [1] 23.4% | [2] 10% | [3] 9.95% | [4] -20.6% | [5] -7.4% | [6] 38.1%

COc1nsc2ccc(C(C)C(N)=O)cc12 (configuration not stated)
inactive: [1] -35.5% | [2] 3.8% | [3] -9.1% | [4] -22.4% | [5] -2.25% | [6] -4.4%

N=c1ccccn1CC(O)COc1ccccc1 (configuration not stated)
inactive: [1] -11.2% | [2] -9.6% | [3] -1.6% | [4] 1.1% | [5] 4.2% | [6] -5.8%

Cc1ccc(-c2nc(C)c(C(=O)Nc3ccc(Cl)cc3)s2)cc1
inactive: [1] -36.6% | [2] -25.4% | [3] -59.4% | [4] 2.85% | [5] -12.3% | [6] -65.9%

N=C(N)SCCC(=O)CCSC(=N)N
inactive: [1] 27.9% | [2] 18.6% | [3] 33.6% | [4] 32.2% | [5] 15.6% | [6] -2.75%

CC/C(C)=C1\OC(=O)C(C)C(O)C(Cc2cccnc2)NC(=O)C(NC(=O)c2ncccc2O)C(C)OC1=O (configuration not stated)
inactive: [1] -4.45% | [2] 3.7% | [3] 0.45% | [4] -10.4% | [5] -3% | [6] -14.9%

CCOc1ccc(C(=O)OC(C)C)cc1
inactive: [1] 26.5% | [2] 4.15% | [3] 1.9% | [4] 2.7% | [5] -2.45% | [6] 6.15%

C=CCOC(=O)CCC(=O)OCC=C
inactive: [1] 3.45% | [2] 6.2% | [3] -4.65% | [4] -15.4% | [5] 5.8% | [6] -4.35%

O=C(OCc1ccccc1)c1ccccc1
inactive: [1] 18.9% | [2] 3.05% | [3] 10.8% | [4] -13.3% | [5] 28.1% | [6] 51.9%

O=C(Cc1ccccc1)Nc1cccc2ccccc12
inactive: [1] 6.15% | [2] 1.7% | [3] 0.8% | [4] 1% | [5] 22.9% | [6] 0.9%

Cc1nc(N)nc(-c2ccccc2)c1N=Nc1cc(Cl)cc(Cl)c1
inactive: [1] 5.95% | [2] -8.3% | [3] -3.65% | [4] -6.45% | [5] -5.15% | [6] 7.45%

CCOC(=O)CCc1c[nH]c2ccccc12
inactive: [1] -12.3% | [2] -17.1% | [3] -9.9% | [4] -9.85% | [5] 0.2% | [6] -3.5%

COc1ccc(/C=C/C(=O)O)cc1OC
inactive: [1] -1.65% | [2] -12% | [3] 11.7% | [4] -1% | [5] 12.3% | [6] -0.65%

CC(C)CC(NC(=O)CNC(=O)CNC(=O)OCc1ccccc1)C(=O)O (configuration not stated)
inactive: [1] -0.1% | [2] 7.75% | [3] -2.1% | [4] -21.8% | [5] -0.9% | [6] 10.8%

CC(C)CCCC(C)C1CCC2C3CCC4CC5(C)C(CC4(C)C3CCC12C)C(=O)C5(Cl)Cl (configuration not stated)
inactive: [1] 13.2% | [2] -2.7% | [3] -22.4% | [4] 0% | [5] -3.55% | [6] -27.9%

COc1cc(NCCCCCNC(C)C)c2nccc(C)c2c1
inactive: [1] 42.2% | [2] 43.1% | [3] 56.6% | [4] 28.6% | [5] 27.9% | [6] 50.5%

CSc1ccc(C(=C=C=C(c2ccc(SC)s2)c2ccc(SC)s2)c2ccc(SC)s2)s1
inactive: [1] 38.7% | [2] -19.8% | [3] 2.85% | [4] -24.2% | [5] -31.9% | [6] -2.1%

CCCC(O)C(C)C(C)O (configuration not stated)
inactive: [1] -28.5% | [2] -16.1% | [3] -17.4% | [4] 25.1% | [5] -2.15% | [6] -8.75%

CCN(C)c1nc(N(C)CC)c2nc(N(C)CC)nc(N(C)CC)c2n1
inactive: [1] 1.95% | [2] -3.4% | [3] 17.8% | [4] 4.5% | [5] -14.5% | [6] -65.1%

CC(C)c1ccc(/C=C/C(=O)c2ccc(F)cc2)cc1
inactive: [1] 14.6% | [2] 13.5% | [3] 16.5% | [4] 10.1% | [5] 5.05% | [6] 17.6%

O=C(c1ccccc1)c1ccccc1-c1nc2ccccc2c(=O)o1
inactive: [1] 11.8% | [2] -6.65% | [3] 1.65% | [4] 29.9% | [5] 30.8% | [6] -0.8%

NS(=O)(=O)c1ccc(NC(=O)Nc2cccc(Cl)c2)cc1
inactive: [1] 1.35% | [2] 12.6% | [3] 15.5% | [4] -4.9% | [5] 46.4% | [6] -11.3%

O=C(N=C1C(=O)C2(CCCCC2)C2(N=C(c3ccccc3)OC2=O)C12CCCCC2)c1ccccc1 (configuration not stated)
inactive: [1] 11.8% | [2] 8.75% | [3] 9.35% | [4] -5.05% | [5] -2.35% | [6] 14.5%

Cc1c(C2CCC(=O)C2)c2ccccc2n1C (configuration not stated)
inactive: [1] -3.05% | [2] -23.3% | [3] -4.6% | [4] 15.4% | [5] 2.1% | [6] 3.5%

O=C(NNc1c(F)c(F)c(C(F)(F)F)c(F)c1F)c1ccccc1
inactive: [1] 3.55% | [2] -19.1% | [3] -10.9% | [4] -64.3% | [5] -14.8% | [6] -19.1%

OCC(O)C(O)C(O)C(Sc1ccccc1)Sc1ccccc1 (configuration not stated)
inactive: [1] 7.15% | [2] 11.8% | [3] 7.4% | [4] 8.3% | [5] -7.25% | [6] 16.8%

CCOc1ccc(/C=C\C(=O)O)cc1
inactive: [1] -1.9% | [2] -19.6% | [3] 8.5% | [4] -5.75% | [5] 1.25% | [6] 1.55%

CC(=O)Oc1ccc(OC(C)=O)c2c(OC(C)=O)ccc(OC(C)=O)c12
inactive: [1] 0.45% | [2] 2.15% | [3] 1.55% | [4] -10.3% | [5] 53.8% | [6] -6.8%
